HCV inhibitor: qHTS Assay for Inhibitors of Hepatitis C Virus (HCV); Huh7.5.1 HCVcc-Cre infection, luciferase reporter, 44 h; Potency, µM (top dose mostly 41.8 µM), hits mostly inhibitors; 3.4% of 340,000 active
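Seed cells (1,000/well) for 4 h; treat with compound and infect with HCVcc-Cre, moi about 0.5. Incubate 44 h, then detect luciferase activity.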
VACV Venus inh: qHTS for Stage-Specific Inhibitors of Vaccinia Orthopoxvirus: Venus Reporter Primary qHTS; Vaccinia virus Venus reporter expression, fluorescence; Potency, µM (titrated, usually from 36.5 µM), hits mostly inhibitors; 0.46% of 330,000 active; AID 720580, 2013; calls by dose curve; tested in A549 cells; further: nearly all actives have a fitted effect of over 30% in size
Vaccinia mCherry: qHTS for Stage-Specific Inhibitors of Vaccinia Orthopoxvirus: mCherry Reporter Primary qHTS; Vaccinia virus mCherry reporter infection, fluorescence; AID 720579, 2013; Potency, µM (series often up to 36.5 µM), usual class: inhibitors; 0.63% of 310,000 active; calls by dose curve; tested in A549 cells; further: nearly all actives have a fitted effect of over 35% in size
NS1 inh: qHTS Assay for Inhibitors of Influenza NS1 Protein Function; 0.4% of 270,000 active; Potency, µM (top dose mostly 46.1 µM); calls by dose curve; further: actives are rising curves; nearly all actives have a fitted effect of over 50% in size
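S. cerevisiae expressing influenza A NS1, grown in glucose, washed, then diluted 1:100 into pH 6.0 -URA galactose medium with 23 nl compound. Growth recovery read as OD600; NS1-free strain serves as control.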
Pf growth 48h: Primary qHTS for delayed death inhibitors of the malarial parasite plastid, 48 hour incubation. P. falciparum luciferase growth in erythrocytes, 48 h. Potency, µM (highest dose often 28.7 µM), actives largely listed as inhibitors. 5.9% of 310,000 active
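Here the parasites carry a stable luciferase gene and grow inside erythrocytes in Albumax-based RPMI medium with compound for one erythrocytic cycle. Activity is scored as loss of luminescent signal.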
Pf growth 96h: Primary qHTS for delayed death inhibitors of the malarial parasite plastid, 96 hour incubation | 6.9% of 320,000 active | Potency, µM (titrated, usually from 28.7 µM), actives largely listed as inhibitors | P. falciparum luciferase reporter growth, 96 h
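Compounds incubated with erythrocytes infected by luciferase-expressing P. falciparum (2% hematocrit, 0.05% parasitemia final) for 96 hours, 37 C in 5% CO2. Growth inhibition scored as decreased luciferase luminescence.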
Hits are given with their value; [ ] = dose if it differs, or a comment. Hits are enriched below; roughly 11% of the tested compounds scored in any of these assays. Unless noted, the call rests on the fitted dose curve; in most records, active means well fitted inhibition curve with a large enough effect; inconclusive means small, poorly fitted or top-dose-only effect, or another doubt; inactive means no such curve, though single readings can be large or run the other way.

For CCOc1cc(C)nc(N2CCCC(C(=O)NCc3ccccc3F)C2)n1 (configuration not stated) the results were HCV inhibitor inactive, VACV Venus inh inactive, Vaccinia mCherry inactive, NS1 inh inactive and Pf growth 48h 2.9µM.
Screening CCOc1ccc(C(C(=O)NC2CCCC2)N(C(=O)c2snc(C(N)=O)c2N)c2cccc(O)c2)cc1 (configuration not stated) returned HCV inhibitor 13µM, VACV Venus inh inactive, Vaccinia mCherry inactive, NS1 inh inactive, Pf growth 48h inconclusive and Pf growth 96h inactive.
`CCCCC1CCC(C(=O)N(CC(C)C)c2c(N)n(Cc3ccccc3)c(=O)[nH]c2=O)CC1` (configuration not stated) gave HCV inhibitor inactive, Pf growth 48h inconclusive and Pf growth 96h 10µM.
CC(C)C[C@H](NC(=O)c1nc[nH]c1C(=O)N[C@@H](CCCCNC(=O)OC(C)(C)C)C(=O)OC(C)(C)C)C(=O)OC(C)(C)C was read as HCV inhibitor inconclusive, VACV Venus inh inconclusive, Vaccinia mCherry inconclusive, NS1 inh inactive, Pf growth 48h 3.7µM and Pf growth 96h 2.08µM.
For Cc1ccc(Nc2nnc(SCc3cc(=O)n4ccsc4n3)s2)c(C)c1 the results were HCV inhibitor inactive, NS1 inh inactive, Pf growth 48h 6.6µM and Pf growth 96h 4.7µM.
`COc1ccc(NC(=O)[C@@H]2CCCN2C(=O)[C@@H]2Cc3ccccc3CN2C(=O)OC(C)(C)C)cc1` gave HCV inhibitor inactive, VACV Venus inh inactive, Vaccinia mCherry inactive, NS1 inh inactive, Pf growth 48h 11.7µM and Pf growth 96h 11.7µM.
Screening CC(C)[C@H](CO)N(Cc1cccc(F)c1)c1nc(Nc2cccc(Cl)c2)c2ncn(C(C)C)c2n1 returned HCV inhibitor inconclusive, VACV Venus inh inactive, Vaccinia mCherry inactive, NS1 inh inconclusive, Pf growth 48h 12µM and Pf growth 96h inconclusive.
Screening O=C(O)C1=C[C@@H](c2ccccc2)C[C@@H](OCc2ccc(CO)cc2)O1 returned HCV inhibitor inactive, VACV Venus inh inactive, Vaccinia mCherry inactive, NS1 inh inactive, Pf growth 48h inconclusive and Pf growth 96h inactive.
O=C(N1CCN(c2ccccc2F)CC1)C1(S(=O)(=O)c2ccc(Cl)cc2)CC1 was read as HCV inhibitor inactive, VACV Venus inh inactive, Vaccinia mCherry inactive, NS1 inh inactive, Pf growth 48h inactive and Pf growth 96h inconclusive.
For CCCCOc1ccc(C(=O)Nc2ccc3c(c2)OCO3)cc1 the results were HCV inhibitor inactive, Pf growth 48h inactive and Pf growth 96h inactive.
`COc1ccc(S(=O)(=O)N2CCCC2CNC(=O)C(=O)NCc2ccc(C)cc2)cc1` (configuration not stated) gave HCV inhibitor inactive, VACV Venus inh inactive, Vaccinia mCherry inactive, Pf growth 48h inconclusive and Pf growth 96h inconclusive.
O=C(C1CCC(Cn2c(=O)[nH]c3ccccc3c2=O)CC1)N1CCN(c2ccccc2)CC1 (configuration not stated) was read as HCV inhibitor inactive[8.37 µM], VACV Venus inh inactive, Vaccinia mCherry inactive, NS1 inh inactive, Pf growth 48h inactive and Pf growth 96h inconclusive.
For Fc1cc(Cl)ccc1NC1=NCCCCC1 the results were HCV inhibitor inactive, VACV Venus inh inactive, Vaccinia mCherry inactive, NS1 inh inactive, Pf growth 48h inactive and Pf growth 96h inactive.
Screening C=CCN1C(=O)/C(=C2/Sc3ccc(OC)cc3N2C)SC1=Nc1ccccc1 returned HCV inhibitor inconclusive, NS1 inh inactive, Pf growth 48h inactive and Pf growth 96h inactive[1.15 µM].
`Cc1cc(C)c(S(=O)(=O)N2CCN(C(=O)CCOc3ccccc3C)CC2)c(C)c1` gave HCV inhibitor inconclusive, VACV Venus inh inactive, Vaccinia mCherry inactive, Pf growth 48h 13.1µM and Pf growth 96h inconclusive.
For CCOC(=O)c1cccc(NC(=O)CSc2nc(N)cc(N)n2)c1 the results were HCV inhibitor inactive, VACV Venus inh inconclusive, Vaccinia mCherry inactive and NS1 inh inconclusive.
Screening CN(Cc1ccccc1)C(=O)c1cccc(NC(=O)Cc2ccc(NC(=O)C3CCN(C(=O)C4CCC4)CC3)cc2)c1 returned HCV inhibitor 14µM, VACV Venus inh inactive and Vaccinia mCherry inactive.
For CC(NC(=O)C(=O)N1CCOCC1)C(c1cccs1)N1CCN(c2ccccc2F)CC1 (configuration not stated) the results were HCV inhibitor inactive, NS1 inh inactive, Pf growth 48h inconclusive and Pf growth 96h inconclusive.
For CC(C)Cn1c2nc3ccccc3nc2c2c(=O)n(CCN3CCOCC3)cnc21 the results were HCV inhibitor inactive, VACV Venus inh inactive, NS1 inh inactive and Pf growth 48h inactive.
For CCC(C(=O)NCc1cccc(C)c1)n1nc(C)c2c(C)n(-c3ccccc3)nc2c1=O (configuration not stated) the results were HCV inhibitor 13µM, NS1 inh inactive, Pf growth 48h inconclusive and Pf growth 96h inactive.
Screening COCCCN(C(=O)CCOc1ccccc1C)c1c(N)n(Cc2ccccc2)c(=O)[nH]c1=O returned HCV inhibitor inactive, VACV Venus inh inactive, Vaccinia mCherry inactive, Pf growth 48h 13µM and Pf growth 96h inconclusive.
CCCCNC(=S)N1CCn2cccc2C1c1ccccc1 (configuration not stated) was read as HCV inhibitor inactive, VACV Venus inh inactive, Vaccinia mCherry inactive, Pf growth 48h 4.7µM and Pf growth 96h inconclusive.
For CCn1cc(CN2CCC(C(=O)Nc3cccc(-c4cccc(F)c4)c3)CC2)cn1 the results were HCV inhibitor 8.9µM, VACV Venus inh inactive, Vaccinia mCherry inactive, NS1 inh inactive, Pf growth 48h inconclusive and Pf growth 96h inactive.
For C[C@@H]1C[C@H]2[C@@H]3CCC4=CC(=O)C=C[C@]4(C)[C@@]3(F)[C@@H](O)C[C@]2(C)[C@@]1(O)C(=O)COP(=O)(O)O the results were HCV inhibitor inactive[8.37 µM], VACV Venus inh inactive, Vaccinia mCherry inactive, NS1 inh inactive, Pf growth 48h inactive and Pf growth 96h inactive.
For Cc1ccc(S(=O)(=O)NNC(=O)c2ccncc2)cc1[N+](=O)[O-] the results were HCV inhibitor inactive, VACV Venus inh inactive, Vaccinia mCherry inactive, NS1 inh inactive, Pf growth 48h inactive and Pf growth 96h 1.85µM.
Screening Cc1nc(SCC(=O)c2ccc(F)cc2)n[nH]1 returned HCV inhibitor inactive, NS1 inh inactive, Pf growth 48h inactive and Pf growth 96h inactive.
For COc1ccc(OC)c(CCNC(=O)CS(=O)(=O)Cc2nc(-c3ccccc3Cl)oc2C)c1 the results were HCV inhibitor inconclusive, NS1 inh inactive, Pf growth 48h inactive and Pf growth 96h inactive.
O=C(CSc1oc(-c2ccc(F)cc2)nc1S(=O)(=O)c1ccc(F)cc1)NCC1CCCO1 (configuration not stated) was read as HCV inhibitor inactive, VACV Venus inh inactive, Vaccinia mCherry inactive, NS1 inh inactive and Pf growth 48h inactive.
For O=C1CCCN1CC1CCN(Cc2nc(CC3CC3)no2)CC1 the results were HCV inhibitor inactive, VACV Venus inh inactive, Vaccinia mCherry inactive, NS1 inh inactive, Pf growth 48h inconclusive and Pf growth 96h inconclusive.
For O=C(NC1CC2CCC(C1)N2Cc1ccccc1)c1ccccc1Cl (configuration not stated) the results were HCV inhibitor inactive, NS1 inh inactive, Pf growth 48h inactive and Pf growth 96h 13.1µM.
For CCCn1c(N)c(C(=O)CSc2nnc3n2CCCCC3)c(=O)n(C)c1=O the results were HCV inhibitor inactive, VACV Venus inh inactive, Vaccinia mCherry inactive, Pf growth 48h inactive and Pf growth 96h inactive.
For Cc1ccc(S(=O)(=O)Nc2cccc(C(=O)N3CCN(c4ccccc4O)CC3)c2)cc1F the results were HCV inhibitor inactive, VACV Venus inh inactive, Vaccinia mCherry inactive, Pf growth 48h 1.47µM and Pf growth 96h inconclusive.

Screening data (PubChem BioAssay)
